Inconclusive results are not listed. Calls of active or inactive are those of the source. The calls were made as follows, unless noted: active = hit-call score of the fitted dose curve at least 0.9, where 1 is the maximum; inactive = score below 0.9.

We go through 13 compounds from PubChem BioAssay (EPA / NIEHS).

Assay [1] relates to SERPINA7 (gene 6906). Nature of the assay: CCTE_GLTED_hTBG: CCTE's human Thyroxine-binding Globulin (TBG) Inhibition Assay, Great Lakes Toxicology and Ecology Division (GLTED) Lab (AID 2284343; active = hit-call score of the fitted dose curve at least 0.9, where 1 is the maximum;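 also: active chemicals lower fluorescence versus DMSO baseline by displacing probe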). In a few lines: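 Human TBG incubated 2 h with test chemical; displacement of ANSA probe read by fluorescence, 380 nm excitation/475 nm emission. Loss of signal relative to DMSO.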
In assay [2] the test system is TTR (gene 7276). Nature of the assay: CCTE_GLTED_hTTR_0.125uM: CCTE's human Transthyretin (hTTR) Inhibition Assay, with 0.125uM TTR, Great Lakes Toxicology and Ecology Division (GLTED) Lab (AID 2284431).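 Also: hits lower the fluorescence signal relative to DMSO baseline.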 An outline of the steps: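 Cell-free displacement of ANSA probe from 0.125uM TTR after 2 h incubation with chemical. Fluorescence read at 380 nm excitation/475 nm emission; loss of signal relative to DMSO indicates T4-site displacement.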

Assay [3] in a line: VALA_TUBHUV_Agonist_TubuleLength: VALA Sciences human Umbilical Vein Endothelial Tubule Formation (TUBHUV) Agonism Assay (AID 2284337; active = hit-call score of the fitted dose curve at least 0.9, where 1 is the maximum). In a few lines:
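HUVEC co-cultured with fibroblasts (1:3) 3 days in 10 ng/ml VEGF, then 3 days with compound plus VEGF; 0.1 % DMSO neutral control. Fixed, nuclear and CD31 stained; tubule length by fluorescence imaging.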

The nature of assay [4]: VALA_TUBIPS_Agonist_CellCount: Viability Assessment in the VALA Sciences human iPS-derived Endothelial Tubule Formation (TUBIPS) Agonism Assay (AID 2284338; active = hit-call score of the fitted dose curve at least 0.9, where 1 is the maximum).
Assay [5] concerns SRY-box transcription factor 17 (SOX17) Protein Expression, Deisenroth Lab, SOX17 (gene 64321). Nature of the assay: CCTE_Deisenroth_DEVTOX-GLR_legacy_Sox17: (Legacy) CCTE's DevTox GLR-Endo Assay Evaluation of SRY-box transcription factor 17 (SOX17) Protein Expression, Deisenroth Lab (AID 2284341). Particulars: actives raise or lower the signal. An outline of the steps: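 Percent SOX17-positive cells, scored by high-content imaging as mean intensity exceeding pluripotent-control median by 5x BMAD, divided by cell count. Human RUES2-GLR endoderm differentiation, 48 h, two exposures 24 h apart, 1 nM–200 uM; DMSO-referenced bidirectional fitting.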

For assay [6], the system named is SRY-box transcription factor 2 (SOX2) Protein Expression, Deisenroth Lab, SOX2 (gene 6657). Nature of the assay: CCTE_Deisenroth_DEVTOX-GLR_legacy_Sox2: (Legacy) CCTE's DevTox GLR-Endo Assay Evaluation of SRY-box transcription factor 2 (SOX2) Protein Expression, Deisenroth Lab (AID 2284346). In a few lines:
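hPSC RUES2-GLR, 384-well; 24 h seed → 48 h endoderm differentiation, 2 doses q24h, 1 nM–200 uM. Fix, nuclear dye, 5 fields/well. Sox2+ cells/cell count; cell positive if >5x BMAD over endoderm ctrl; gain direction vs DMSO.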

A short description of assay [7]: CCTE_Deisenroth_H295R-HTRF_384WELL_ESTRADIOL: CCTE's H295R-HTRF Assay Evaluation of Estradiol Concentration, Deisenroth Lab (AID 2284361). Particulars: actives raise or lower the signal. An outline of the steps:
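H295R cells exposed 48 h to chemicals at 0.001 - 100 uM final (nine points, triplicate); estradiol in conditioned medium measured by HTRF immunoassay, fitted bidirectionally versus DMSO. Viability by CellTiter-Glo on same plates.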

Assay [8] is described as follows: CCTE_Deisenroth_H295R-HTRF_384WELL_TESTOSTERONE: CCTE's H295R-HTRF Assay Evaluation of Testosterone Concentration, Deisenroth Lab (AID 2284373). The following applies: actives raise or lower the signal. In a few lines:
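H295R cells were acclimated 24 h, then exposed 48 h to nine concentrations (0.001–100 uM final) in technical triplicate, n=5. Testosterone in conditioned medium was measured by HTRF (em 620/665 nm). Fitting was bidirectional versus DMSO; CellTiter-Glo viability ran on the same plates.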

A short description of assay [9]: CCTE_Deisenroth_H295R-HTRF_384WELL_CTOX: Cytotoxicity Assessment in CCTE's H295R-HTRF Assay, Deisenroth Lab (AID 2284380; active = hit-call score of the fitted dose curve at least 0.9, where 1 is the maximum). An outline of the steps: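 H295R adrenocortical carcinoma cells plated 24 h, then exposed 48 h to nine-point series 0.001–100 uM final, triplicate, n=5. ATP measured by CellTiter-Glo 2.0 luminescence on same plates after medium collection; loss versus DMSO.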

In assay [10] the test system is SRY-box transcription factor 2 (SOX2) Protein Expression, Deisenroth Lab, SOX2 (gene 6657). Kind of assay: CCTE_Deisenroth_DEVTOX-GLR_Endo_SOX2: CCTE's DevTox GLR-Endo Assay Evaluation of SRY-box transcription factor 2 (SOX2) Protein Expression, Deisenroth Lab (AID 2284412; active = hit-call score of the fitted dose curve at least 0.9, where 1 is the maximum). In a few lines: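 RUES2-GLR human pluripotent cells were seeded 24 h, then differentiated 48 h with two chemical exposures 24 h apart. Cells were fixed, nuclei stained and imaged by high-content microscopy. Endpoint is %SOX2+ cells over cell count, minus 0.2% DMSO control; 10-point series 1 nM–200 uM.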

In assay [11] the test system is SRY-box transcription factor 17 (SOX17) Protein Expression, Deisenroth Lab, SOX17 (gene 64321). Kind of assay: CCTE_Deisenroth_DEVTOX-GLR_Endo_SOX17: CCTE's DevTox GLR-Endo Assay Evaluation of SRY-box transcription factor 17 (SOX17) Protein Expression, Deisenroth Lab (AID 2284413). An outline of the steps:
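Seed RUES2-GLR cells 24 h; start endoderm differentiation; dose at 0 and 24 h (1 nM - 200 uM, 10 points); fix at 48 h, stain nuclei, image 5 fields/well; compute SOX17+/total cells vs 0.2% DMSO.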

The test system of assay [12] is Brachyury (BRA) Protein Expression, TBXT (gene 6862). Kind of assay: CCTE_Deisenroth_DEVTOX-GLR_Endo_BRA: CCTE's DevTox GLR-Endo Assay Evaluation of Brachyury (BRA) Protein Expression, Deisenroth Lab (AID 2284417). An outline of the steps:
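Endpoint is the fraction of BRA reporter-positive cells over total nuclei, corrected by subtracting the 0.2% DMSO value. Chemicals (1 nM - 200 uM, 10 points) were dosed twice during 48 h differentiation of RUES2-GLR cells, read by imaging.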

The nature of assay [13]: CCTE_Deisenroth_DEVTOX-GLR_Endo_CellCount: Viability Assessment in CCTE's DevTox GLR-Endo Assay, Deisenroth Lab (AID 2284420). An outline of the steps:
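RUES2-GLR pluripotent cells seeded 24 h, then differentiated 48 h in defined media with two chemical exposures 24 h apart. Nuclei counted by high-content imaging; 10-point 1 nM–200 uM series; percent change versus 0.2% DMSO.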

Assay [14] concerns SRY-box transcription factor 17 (SOX17) Protein Expression, Deisenroth Lab, SOX17 (gene 64321). Nature of the assay: CCTE_Deisenroth_DEVTOX-GLR_Pluri_SOX17: CCTE's DevTox GLR-Pluri Assay Evaluation of SRY-box transcription factor 17 (SOX17) Protein Expression, Deisenroth Lab (AID 2284427; active = hit-call score of the fitted dose curve at least 0.9, where 1 is the maximum). An outline of the steps:
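RUES2-GLR pluripotent cells were induced toward endoderm over 48 h and received two compound doses 24 h apart, in a 10-point series from 1 nM to 200 uM. The percentage of SOX17+ cells among total cells was measured by high-content imaging and reported minus the 0.2% DMSO control.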

In assay [15] the test system is SRY-box transcription factor 2 (SOX2) Protein Expression, Deisenroth Lab, SOX2 (gene 6657). Kind of assay: CCTE_Deisenroth_DEVTOX-GLR_Pluri_SOX2: CCTE's DevTox GLR-Pluri Assay Evaluation of SRY-box transcription factor 2 (SOX2) Protein Expression, Deisenroth Lab (AID 2284428). An outline of the steps:
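RUES2-GLR human pluripotent cells, two exposures 24 h apart over 48 h differentiation; 10-point series 1 nM - 200 uM. High-content imaging gives SOX2+ cells divided by cell count, reported as percent change versus 0.2% DMSO.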

For assay [16], the system named is Brachyury (BRA) Protein Expression, Deisenroth Lab, TBXT (gene 6862). Nature of the assay: CCTE_Deisenroth_DEVTOX-GLR_Pluri_BRA: CCTE's DevTox GLR-Pluri Assay Evaluation of Brachyury (BRA) Protein Expression, Deisenroth Lab (AID 2284429; active = hit-call score of the fitted dose curve at least 0.9, where 1 is the maximum). In a few lines: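 An inducible fluorescent BRA reporter in RUES2-GLR cells tracks mesoderm differentiation. Compounds (10 concentrations, 1 nM - 200 uM) are dosed twice within a 48-h differentiation. The endpoint subtracts the 0.2% DMSO control from percent BRA+ cells.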

A short description of assay [17]: CCTE_Deisenroth_DEVTOX-GLR_Pluri_CellCount: Viability Assessment in CCTE's DevTox GLR-Pluri Assay Evaluation of Total Cell Counts, Deisenroth Lab (AID 2284430). In a few lines: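 RUES2-GLR human pluripotent cells, seeded 24 h, then differentiated 48 h with two chemical exposures 24 h apart; 10-point series 1 nM - 200 uM. Fixed, nuclear-stained, imaged (5 fields/well); nuclei count as % change vs 0.2% DMSO.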

The nature of assay [18]: CCTE_Mundy_HCI_iCellGluta_NOG_NeuronCount: CCTE's Neurite Outgrowth Assay in iCellGluta cells for Neuron Count, Mundy Lab (AID 2284340; active = hit-call score of the fitted dose curve at least 0.9, where 1 is the maximum;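 also: cells fixed about 48 h after compound addition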). In a few lines:
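Neuron count read by automated high-content imaging of Hoechst 33342 and betaIII-tubulin/Alexa Fluor-488 labelling in human iPSC glutamatergic neurons. Activity fitted relative to DMSO.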

Assay [19] is described as follows: CCTE_Mundy_HCI_iCellGluta_NOG_NeuriteCount: CCTE's Neurite Outgrowth Assay in iCellGluta cells for Neurite Count, Mundy Lab (AID 2284342; active = hit-call score of the fitted dose curve at least 0.9, where 1 is the maximum;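 also: chemical exposure about 48 hours starting 2 hours after plating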).

For `CCCCCCCCOc1ccc(C(=O)c2ccccc2)c(O)c1`, the half-maximal activity concentration (AC50) in [1] was 39.1 µM (active); in [2], 25 µM (active).

Turning to `Cc1oc2c(NC(=O)c3c(Cl)cccc3Cl)cccc2c1C(C)(C)O`, the half-maximal activity concentration (AC50) in assay [1] was 13.6 µM (active); in assay [2], 1.47 µM (active).

Regarding `CCCOC(=O)c1cc(O)c(O)c(O)c1`, the AC50 in assay [2] is 0.26 µM (active).

As for `CCCCCCCCOC(=O)c1cc(O)c(O)c(O)c1`, the AC50 in assay [3] is 50 µM (active); in assay [4] it was 24.2 µM (active); in [1], 3.42 µM (active); in [2] it was 0.512 µM (active).

Turning to `COCC(C)OCC(C)OCC(C)O` (stereo not drawn), the compound was classed as inactive in assay [2].

For `CCCCOC(=O)c1ccc(O)cc1`, the concentration at half-maximal activity (AC50) is 55.3 µM (active) in [5]; 100 µM (active) in assay [6]; 54.3 µM (active) in [7]; 152 µM (active) in [10]; 56.3 µM (active) in assay [11]; 66.5 µM (active) in [12]. In addition, the AC50 in assay [13] is 37.9 µM (active); in [14], 51.6 µM (active); in [15], 21.6 µM (active); in [16], 89.2 µM (active); in assay [17], 19.8 µM (active); in assay [2], 2.26 µM (active). Besides, the outcome in assay [8] and in assay [9] was inactive.

Regarding `CCCCCCCCCC(=O)O`, in assay [2], the AC50 was 7.04 µM (active).

`O=C1O[C@H]([C@@H](O)CO)C(O)=C1O`: the compound was called inactive in assay [18] and in assay [19].

For the compound `O=c1c(-c2ccc(O)cc2)coc2cc(O)cc(O)c12`, the half-maximal activity concentration (AC50) in assay [7] was 21.6 µM (active); in assay [8] it was 6.78 µM (active). Also, in assay [9], the outcome was inactive.

In the case of `Clc1ccccc1C(c1ccccc1)(c1ccccc1)n1ccnc1`, the AC50 in assay [7] is 0.129 µM (active); in [8] it was 0.117 µM (active). The outcome in assay [9] was inactive.

On to `NC(=O)c1nc(-c2cccc(-c3cc(F)ccc3OCC(F)(F)C(F)(F)F)c2)n[nH]1`, for which the concentration at half-maximal activity (AC50) in assay [1] was 3.35 µM (active).

As for `CCCCCc1ccc(N)cc1`, the half-maximal activity concentration (AC50) in assay [1] is 29.9 µM (active); in [2] it was 26.3 µM (active).

In the case of `O=C(O)Cc1cc(I)c(Oc2ccc(O)c(I)c2)c(I)c1`, the half-maximal activity concentration (AC50) in [1] was 0.0733 µM (active); in [2], 0.0224 µM (active).
